High-throughput results deposited in PubChem by several laboratories.
An excerpt weighted towards active compounds, which were near 2.2% of everything screened.
LGR2 antag = blocks bursicon-induced cAMP signaling via Drosophila LGR2; HEK293 LGR2, CRE-luciferase, bursicon-stimulated, 4 h; hit rate 0.35% among 380,000; inhibition, % at 9.99 µM; AID 720647;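 active = drop in luminescence signal, shown as inhibition above about 50% in the replicate tests, limit read from the data, passing the limit was not always enough; inconclusive = probably only some replicates passing the limit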;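 note: agonist challenge used bursicon conditioned medium at about half maximal strength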
HSP90 refold inh = HSP90 refolding inhibition in rabbit reticulocyte lysate; inhibition, % at 5.6 µM; AID 1789; luciferase refolding luminescence, 3 h; hit rate 0.91% among 290,000;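 active = inhibition above the screen-wide mean plus 3 SD, computed separately per campaign, cut at about 16% in these data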;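 note: 0% = DMSO wells and 100% = 60 µM geldanamycin wells; inhibitors lower the luminescence because luciferase stays unfolded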
TWEAK Fn14 block = blocks TWEAK-Fn14 interaction in a reporter cell assay; TWEAK-stimulated Fn14 reporter cells, luciferase luminescence, 8 h; inhibition, % at 10 µM; hit rate 2% among 360,000; in the data active = inhibition above about 50%
TROY NFkB inh = inhibitors of TROY-dependent NF-kB signaling. Q293 LMP1-TROYcd NF-kB luciferase reporter, 4 h. inhibition, % at 10 µM. hit rate 0.98% among 360,000. AID 1347056;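 active = compounds whose plate-normalised and pattern-corrected inhibition of the luciferase reporter signal at the single screening dose is 50% or more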
* hit, by the source's call; ? = inconclusive; nt = no result given; ! = a repeat was not active.

SMILES | LGR2 antag | HSP90 refold inh | TWEAK Fn14 block | TROY NFkB inh
CCc1ccc(/C=C/C(=O)c2c(C)cc(C)[nH]c2=O)cc1 | nt | 4 | 80* | 44
O=C(C[C@H]1CC[C@H](NC(=O)CN2CCOCC2)[C@H](CO)O1)NCCc1ccncc1 | 22 | nt | nt | nt
CCCS(=O)(=O)N1CCN(C(=O)c2ccco2)CC1 | nt | -3 | 77* | 13
CCOC(=O)/C(=C\c1cccc(O)c1)c1nc2sc(C)c(C)c2c(=O)[nH]1 | 84* | 5 | 101* | 37
Cc1ccc(Cc2cnc(NC(=O)c3ccco3)s2)cc1 | nt | 7 | 58* | 35
O=C1c2ccccc2NC(c2cnc3ccccc3n2)N1O (stereo not drawn) | nt | -2 | 74* | 26
CNC(=O)CN(Cc1ccccc1)S(=O)(=O)c1ccccc1 | nt | -1 | -13 | -8
O=C(NNC(=O)c1cccs1)Nc1cccc(Cl)c1 | nt | -8 | -11 | -21
Cc1ccc(C)c(NC(=O)c2ccccc2NS(=O)(=O)c2cc([N+](=O)[O-])ccc2C)c1 | 30 | 3 | 58* | 55*
Cc1c(OC(C)C(=O)O)ccc2c3c(c(=O)oc12)CCCC3 (stereo not drawn) | 4 | 4 | 56* | -6
CCCCCN1C=CC(=C2C(=O)c3ccccc3C2=O)C=C1 | 104* | 80* | 77* | 78*
CCOC(=O)c1sc(NC(=O)Nc2ccccc2Cl)cc1C | 15 | -1 | 70* | 69*
Cc1nn(CC(=O)NC(C)c2ccccc2)c(C)c1[N+](=O)[O-] (stereo not drawn) | 16 | -3 | 1 | 6
Cc1noc(/C=C/c2ccccn2)c1[N+](=O)[O-] | 34 | 0 | 56* | 23
CN1[C@@H]2c3ccc(/C=C/c4ccccc4)c(=O)n3C[C@H]1[C@H](CO)[C@H]2C(=O)NC1CCCCC1 | -5 | nt | nt | nt
O=c1[nH]c2ccccc2nc1/C=C(\O)C1CC1 | -8 | -7 | -29 | 6
Cc1ccc(-c2nc(-c3ccccc3)no2)cc1 | nt | -2 | 62* | 47
Cc1ccc(-c2nc(N)sc2-c2ccccc2)cc1C | -7 | -5 | 86* | 53*
COc1cc(NC(=O)CNc2cccc(S(=O)(=O)N3CCOCC3)c2)cc(OC)c1 | -11 | nt | 8 | 78*
CN1C(=O)c2cc(NC(=O)C3CCOCC3)ccc2OC[C@H]2O[C@@H](CC(=O)NCc3ccc4c(c3)OCO4)CC[C@@H]21 | 8 | nt | nt | nt
CNC[C@@H]1Oc2ccc(NS(=O)(=O)c3ccc(OC)cc3)cc2CC(=O)N([C@H](C)CO)C[C@H]1C | -17 | nt | nt | nt
CCCCCn1c(N)c(C#N)c2nc3ccccc3nc21 | 1 | 1 | 26 | 26
O=C1/C(=C/c2cccc(Br)c2)SC(=S)N1CCC(=O)N(CCO)c1ccccc1 | ? | 13 | 86* | 35
COc1cc(SC)ccc1C(=O)Nc1nccs1 | 36 | 16 | 63* | 31
COc1ccccc1C(=O)N1C[C@@H]2[C@H](c3ccccc31)[C@@H](CO)N2C(=O)C1CC1 | 8 | nt | nt | nt
SMILES | LGR2 antag | HSP90 refold inh | TWEAK Fn14 block | TROY NFkB inh
O=C(Sc1cccc2cccnc12)c1ccc(F)cc1 | 24 | 5 | nt | nt
COc1cccc(NC(=O)N2[C@@H]3CNC[C@H]2C3c2ccc(/C=C/c3ccccc3)cc2)c1 (stereo partly drawn) | 31 | nt | nt | nt
O=C(c1cnc(N2CCN(c3ccccn3)CC2)c2ccccc12)N1CCN(c2cccc(Cl)c2)CC1 | -6 | 0 | 91* | 46
Cc1cc(Cl)ccc1OC(C)C(=O)N1CCCN(C(=O)C(C)Oc2ccc(Cl)cc2C)CC1 (stereo not drawn) | nt | -5 | 63* | 39
O=C(c1ccccc1Cl)N1N=C(c2ccc(Br)cc2)CC1c1nc2ccccc2[nH]1 (stereo not drawn) | nt | -5 | 19 | 61*
NC(=O)c1ccc2nc(NC(=O)c3ccc(N)cc3)sc2c1 | -31 | 4 | -7 | -29
COc1cccc(NC(=O)COC(=O)c2c3c(nc4ccccc24)CCC(C)C3)c1 (stereo not drawn) | nt | 4 | 57* | 36
Cc1ccccc1-c1ccc2c(c1)O[C@H](CN(C)Cc1ccc(C(=O)O)cc1)[C@H](C)CN([C@H](C)CO)S2(=O)=O | -7 | nt | nt | nt
O=C(N[C@@H]1CC[C@@H](CC(=O)N2CCCCC2)O[C@H]1CO)c1ccc2c(c1)OCO2 | 5 | nt | nt | nt
Cc1cccc2cc(C#N)c(N3CCOCC3)nc12 | nt | -3 | 54* | -18
COc1ccc(CN(C)C[C@@H]2Oc3ccc(NC(=O)C4CC4)cc3CC(=O)N([C@H](C)CO)C[C@@H]2C)cc1 | -4 | nt | nt | nt
COc1ccc(N2CCN(c3ncnc4c3cnn4-c3ccc(C)cc3C)CC2)cc1 | 5 | 0 | 68* | 44
O=C1c2ccccc2-c2nnc(-c3ccc(F)cc3)cc21 | 51* | -2 | 75* | -2
O=[N+]([O-])c1c(NCCCO)cc(Sc2ccc(Cl)cc2)c2nonc12 | 21 | -3 | 48 | 79*
C[C@@H]1CN([C@@H](C)CO)C(=O)Cc2cc(NS(=O)(=O)c3cccs3)ccc2O[C@H]1CN(C)S(C)(=O)=O | 13 | nt | nt | nt
Fc1ccc(Nc2ccc3ccccc3n2)c(F)c1 | 45 | 34* | 52* | -2
COc1ccc(-c2csc(N3C(=O)CNC3=S)n2)cc1 | 10 | 0 | 61* | 21
COC(=O)C(=Cc1ccc(OCc2ccc([N+](=O)[O-])cc2)c(OC)c1)C(=O)OC | nt | -1 | 91* | 57*
Cc1ccc(/C(N)=N/OC(=O)c2ccc(Cl)cc2Cl)cc1 | 27 | 7 | 79* | 61*
CN1CCN(C(=O)/C(=C/c2cccc([N+](=O)[O-])c2)NC(=O)c2ccccc2)CC1 | -13 | -1 | 55* | 21
C=CCNC(=S)Nc1ccc2nsnc2c1 | 5 | -1 | -13 | -45
CO[C@H]1CN(C)C(=O)c2ccc(NC(C)=O)cc2OC[C@H](C)N(C(=O)C2CC2)C[C@@H]1C | -13 | nt | nt | nt
Cc1nc(C)c(C(=O)O)s1 | 0 | -3 | 95* | -5
CC[n+]1c(/C=C/c2c[nH]c3ccccc23)ccc2cc(C)ccc21 | 108* | 8 | nt | nt
COc1ccc(-c2cncnc2-c2ccc(OC)cc2O)cc1 | 10 | -5 | 69* | 41
SMILES | LGR2 antag | HSP90 refold inh | TWEAK Fn14 block | TROY NFkB inh
Cn1c(=O)c2ncn(CC(=O)O)c2n(C)c1=O | -16 | -1 | -9 | 52*
CCOc1cc(-c2c(C#N)c(N)nc3c2CCCC3C)ccc1O (stereo not drawn) | nt | -2 | 26 | 16
COc1cccc(C#Cc2ccc3c(c2)[C@H]2[C@H](CCN2S(=O)(=O)c2ccc(C)cc2)[C@H](CO)N3)c1 | -6 | nt | nt | nt
C[C@@H]1CN([C@@H](C)CO)S(=O)(=O)c2ccc(-c3ccc(C#N)cc3)cc2O[C@@H]1CN(C)C(=O)CN(C)C | 5 | nt | nt | nt
CS(=O)(=O)Nc1ccc2c(c1)[C@@H]1C[C@@H](CC(=O)NCc3ccccn3)O[C@H](CO)[C@@H]1O2 | 7 | nt | nt | nt
COc1ccc(NC(=O)CN2C(=O)NC3(CCCC3)C2=O)c(OC)c1 | -18 | -2 | 81* | 7
COc1ccc(C(C#N)=C2C=CC(=NO)C(C)=C2Cl)cc1 | 6 | nt | 25 | -4
Cc1ccc(-c2ccnc3c(Cl)c(C)nn23)cc1 | 1 | 3 | -4 | -17
CN(C)S(=O)(=O)c1ccc(C(=O)Nc2nc(-c3cccs3)cs2)cc1 | -16 | 5 | 56* | 55*
CCn1c(=Nc2ccc(N3CCOCC3)cc2)ccc2ccccc21 | nt | 3 | -7 | 3
